Here are results for 16 compounds from PubChem BioAssay.

Active and inactive are the calls of the source.

The target of experiment [1] is Albumin (Bos taurus) (UniProt P02769). Nature of the experiment: compounds binding labelled BSA control protein – biochemical, small-molecule microarray, Alexa647 label, 635/667 nm fluorescence, artefact control for SMM control protein annotation, profiling panel (AID 1118).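 Note: score merges 667 nm emission intensity and signal-to-noise per printed compound spot.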 Particulars: BSA-A647 binding, fluorescence 635 nm, higher = more signal.
Chain of Albumin (Bos taurus) (P02769 whole entry, looked up): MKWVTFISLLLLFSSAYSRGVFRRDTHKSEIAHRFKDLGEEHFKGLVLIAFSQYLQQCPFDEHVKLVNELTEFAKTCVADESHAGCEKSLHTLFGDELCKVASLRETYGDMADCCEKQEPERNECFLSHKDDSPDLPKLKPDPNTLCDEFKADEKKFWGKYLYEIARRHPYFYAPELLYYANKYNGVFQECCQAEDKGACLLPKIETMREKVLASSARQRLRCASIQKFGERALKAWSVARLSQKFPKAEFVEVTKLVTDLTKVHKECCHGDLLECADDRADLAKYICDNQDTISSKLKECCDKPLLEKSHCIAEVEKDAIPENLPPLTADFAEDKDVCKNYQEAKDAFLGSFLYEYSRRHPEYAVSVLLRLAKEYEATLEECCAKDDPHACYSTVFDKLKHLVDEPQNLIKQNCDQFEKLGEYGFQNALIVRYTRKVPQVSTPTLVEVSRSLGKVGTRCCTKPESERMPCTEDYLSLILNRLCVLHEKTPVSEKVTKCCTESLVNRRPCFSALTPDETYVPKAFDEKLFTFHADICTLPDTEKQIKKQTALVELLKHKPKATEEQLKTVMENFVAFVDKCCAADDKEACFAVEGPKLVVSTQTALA
Experiment [2] in a line: probe aXIP binding to arrayed compounds – biochemical, NeuroSMM set, 635/667 nm fluorescence, primary screen (AID 1119).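 Note: probe is the protein aXip251-270 applied at 1 µg/mL to compound-printed slides; binding of probe to printed compounds measured as 667 nm fluorescence plus signal to noise.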 Particulars: small-molecule microarray, higher = more signal, called active from +8 up or from −8 down.
The nature of experiment [3]: probe aNOTCH3 binding on compound microarray – biochemical, small-molecule microarray, 635/667 nm fluorescence, primary screen (AID 1120).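 Note: probe is a biotin-tagged antibody raised against NOTCH3 rather than NOTCH3 protein; score merges spot fluorescence near 667 nm with spot signal to noise.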 Particulars: higher = more signal.
Experiment [4] in a line: probe aNOTCH2 binding on compound microarray – biochemical, small-molecule microarray, 635/667 nm fluorescence, primary screen (AID 1121).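 Note: score merges feature fluorescence read at 667 nm with its signal to noise.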 Particulars: higher = more signal.
Experiment [5] deals with Carbonic anhydrase 2 (Homo sapiens) (UniProt P00918). As to the kind of experiment: compounds binding carbonic anhydrase 2 – biochemical, small-molecule microarray, Alexa647-labelled CAII, profiling panel (AID 1122). Particulars: CAII-A647 binding fluorescence, higher = more signal.
The nature of experiment [6]: COS7 lysate on small-molecule microarray, probe aHis, 635 nm (AID 1123).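 Note: z-score combines 667nm fluorescence intensity with signal-to-noise per printed compound spot.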 As to conditions: COS7 cell lysate, fluorescence, higher = more signal.
Experiment [7] in a line: probe aLAP1 signal on lysate-treated microarray – cell lysate, small-molecule microarray, COS7 lysate, primary screen (AID 1124).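 Note: lysate comes from COS7 cells expressing LAP1 and is applied at 0.3 µg/mL; score merges spot fluorescence near 667 nm with signal-to-noise over triplicate slides.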 Particulars: probe aLAP1, fluorescence, higher = more signal.
Experiment [8] has as its system Sam68 (KHDRBS1). As to the kind of experiment: compounds binding KHDRBS1 protein – biochemical, small-molecule microarray, 635 nm fluorescence, primary screen (AID 1125).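 Note: score merges 667 nm channel intensity with signal to noise over triplicate slides.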 As to conditions: higher = more signal.
In experiment [9] the test system is Chordin-like protein 2 (CHRDL2). Nature of the experiment: compounds binding chordin-like 2 – biochemical, small-molecule microarray, 635 nm fluorescence, primary screen (AID 1126).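 Note: printed compound slides probed with Chrdl2 protein at 4 µg/mL for 1 h at 4 C; score merges 667 nm emission intensity with signal to noise over three replicate slides.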 Particulars: fluorescence 635 nm, higher = more signal.
For experiment [10], the target named is Concanavalin-A (Canavalia ensiformis) (UniProt P02866). As to the kind of experiment: compounds binding concanavalin A lectin – biochemical, small-molecule microarray, Alexa647 label, 635 nm, artefact control for SMM control protein annotation, primary screen (AID 1127).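 Note: z combines 667 nm emission intensity with signal-to-noise across three replicate slides.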 As to conditions: ConA-A647 binding fluorescence, higher = more signal.
Chain of Concanavalin-A (Canavalia ensiformis) (P02866 whole entry, looked up): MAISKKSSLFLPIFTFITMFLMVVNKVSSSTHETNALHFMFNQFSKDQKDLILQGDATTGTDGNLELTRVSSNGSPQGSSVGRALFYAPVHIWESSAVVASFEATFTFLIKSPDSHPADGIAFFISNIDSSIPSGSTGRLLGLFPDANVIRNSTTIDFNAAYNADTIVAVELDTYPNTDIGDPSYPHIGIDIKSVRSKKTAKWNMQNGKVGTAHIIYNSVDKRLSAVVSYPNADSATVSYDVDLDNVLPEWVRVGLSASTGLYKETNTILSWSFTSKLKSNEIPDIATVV

For the compound `CC(C)C[C@@H]1NC(=O)[C@@H]2C[C@H](C(=O)NCCCC[N+](C)(C)C)[C@H](c3ccc(O)cc3)N2C1=O`, the composite z-score in experiment [1] was -0.857; in experiment [3] it was -0.0866; in experiment [4], -0.153; in experiment [5], 0.705; in experiment [6], 0.83; in experiment [7] it was 0.678. Moreover, the composite z-score is 1.09 in experiment [8], 1.37 in experiment [9] and 1.02 in experiment [10]. For the same compound, the composite Z-score in experiment [2] was 0.541 (inactive).
Take `CN(C)CCCC[C@@H]1NC(=O)[C@H]2C[C@@H](C(=O)NCc3ccc(F)cc3)[C@@H](c3ccc(O)cc3)N2C1=O`: the composite z-score is -0.734 in [1]; -0.136 in experiment [3]; -0.0423 in experiment [4]; 0.757 in experiment [5]; 2.25 in experiment [6]; 0.0507 in experiment [7]. Moreover, the composite z-score in [8] came to 1.16; in experiment [9], 1.13; in experiment [10], 1.15. Besides, the composite Z-score in experiment [2] is 1.79 (inactive).
For the compound `C=CCC(OC(C)=O)[C@@H]1[C@@H](N(Cc2cc3ccccc3o2)C(=O)c2ccc(-c3ccccc3)cc2)c2cc(OCCCO)ccc2N1C(=O)c1ccc2ccccc2n1` (stereo not given in full), the composite z-score in [1] was 0.593; in experiment [3] it was -0.0362; in experiment [4], -0.0901; in experiment [5], 0.0088; in [6], 0.23; in experiment [7], 0.269. In addition, the composite z-score in [8] is -0.626; in [9], 0.163; in experiment [10], -1.34. Also, the composite Z-score in experiment [2] is 0.176 (inactive).
Take `C=CCC(OC(C)=O)[C@@H]1[C@@H](N(Cc2cc3ccccc3o2)C(=O)Cc2ccc(OC)cc2)c2cc(OCCCO)ccc2N1C(=O)Cc1ccc(OC)cc1` (stereo not given in full): the composite z-score was -0.477 in experiment [1]; -0.0711 in experiment [3]; -0.153 in experiment [4]; 0.426 in experiment [5]; -0.188 in experiment [6]; 0.107 in experiment [7]. Besides, the composite z-score is -0.0765 in experiment [8], 0.208 in experiment [9] and -0.395 in experiment [10]. Further, the composite Z-score in experiment [2] is -0.188 (inactive).
As to `C#CCN=C(N)N`, the composite z-score in [1] was -0.0077; in experiment [3], 0.0276; in experiment [4], -0.0403; in experiment [5], 0.41; in experiment [6] it was 0.121; in experiment [7], 0.118. Moreover, the composite z-score is 0.754 in experiment [8], 0.437 in experiment [9] and 0.604 in [10]. Also, in experiment [2], the composite Z-score was 0.322 (inactive).
With `CC(C)C[C@@H]1NC(=O)[C@@H]2C[C@H](C(=O)O)[C@H](c3ccc(O)cc3)N2C1=O`, the composite z-score in [1] is -1.01; in experiment [3] it was 0.0488; in experiment [4], -0.106; in [5], 0.558; in experiment [6], 0.68; in experiment [7], 0.186. Further, the composite z-score in [8] was 1.31; in experiment [9], 1.15; in experiment [10], 1.21. The composite Z-score in experiment [2] is 0.102 (inactive).
As for `C=C(CCCC)/C(=C/C[C@H](OC(C)=O)c1cccc(OCCO)c1)c1cc(C(=O)OC)ccc1OC`, the composite z-score in experiment [1] is 0.387; in experiment [3], -0.21; in experiment [4], -0.132; in [5], 0.355; in experiment [6], -0.148; in experiment [7], 0.147. The composite z-score in experiment [8] was 0.302; in experiment [9], -0.149; in [10], -0.795. The composite Z-score in [2] is -0.822 (inactive).
On to `COCCCNC(=O)[C@@H]1c2ccccc2C(=O)N(C2CCCCC2)[C@H]1c1ccc(CO)cc1`, for which the composite z-score in [1] was -0.527; in [3] it was -0.27; in experiment [4] it was -0.106; in experiment [5], 0.471; in experiment [6], 1.08; in experiment [7] it was 0.0117. Further, the composite z-score in [8] was -0.724; in experiment [9], -1.23; in experiment [10], -0.247. In addition, in experiment [2], the composite Z-score is -1.17 (inactive).
With `CC(C)[C@@H](C(=O)O)n1cc(-c2ccccc2)nn1`, the composite z-score in experiment [1] is 0.739; in experiment [3] it was -0.0225; in [4], -0.0454; in experiment [5] it was 0.39; in experiment [6], 0.575; in experiment [7], 0.547. The composite z-score is 1.06 in experiment [8], -0.145 in experiment [9] and 1.12 in experiment [10]. The composite Z-score in [2] was 0.0388 (inactive).
As for `O=C(NCCO)C1=C[C@H](Oc2ccccc2I)[C@@H](O)[C@H](NCc2ccc(F)cc2)C1`, the composite z-score is -1.89 in [1]; -0.161 in experiment [3]; -0.14 in experiment [4]; -0.934 in [5]; -0.809 in experiment [6]; 1 in [7]. For the same compound, the composite z-score was -0.285 in experiment [8], -0.0242 in experiment [9] and -1.83 in experiment [10]. In experiment [2], the composite Z-score is -0.48 (inactive).
Regarding `CN1C(=O)C2C=CC(C(O)c3ccc(-c4ccccc4)s3)N(Nc3ccccc3)C2C1=O` (stereo not given), the composite z-score in [1] turned out to be 0.945; in experiment [3], 0.403; in [4] it was 0.135; in experiment [5] it was 0.714; in experiment [6], 1.94; in experiment [7], 0.32. The composite z-score is 1.24 in [8], -0.121 in experiment [9] and 1.15 in experiment [10]. Moreover, in [2], the composite Z-score was 0.498 (inactive).
In the case of `CC(C)c1ccc(NN2C(C(O)C(C)C)C=CC3C(=O)N(c4ccccc4)C(=O)C32)cc1` (stereo not given), the composite z-score in experiment [1] stood at 1.07; in experiment [3], 0.761; in experiment [4], 0.353; in experiment [5], 0.615; in experiment [6], 2.89; in [7], 1.43. The composite z-score in [8] is 1.31; in experiment [9] it was -0.256; in experiment [10], 1.2. Also, the composite Z-score in experiment [2] is 0.349 (inactive).
On to `O=C1O[C@H](c2ccccc2)[C@H](c2ccccc2)N2[C@H]1[C@@H](C(=O)N1CCN(c3ncccn3)CC1)[C@]1(C(=O)Nc3ccccc31)[C@H]2c1ccc(O)cc1`, for which the composite z-score in experiment [1] is 0.753; in experiment [3] it was -0.0932; in experiment [4], -0.0438; in experiment [5], 0.672; in experiment [6], 2.48; in [7], 0.445. For the same compound, the composite z-score in experiment [8] is 1.29; in [9] it was -0.0771; in experiment [10], 1.16. Moreover, the composite Z-score in experiment [2] was 0.56 (inactive).
Regarding `C=C(CCCC)C(=O)CC[C@H](OC(=O)c1cccnc1)c1ccc(CO)o1`, the composite z-score in experiment [1] was 0.133; in experiment [3], 0.19; in [4] it was -0.0323; in [5], 0.555; in experiment [6], 1.07; in experiment [7], 1.06. Besides, the composite z-score in experiment [8] is 1.3; in experiment [9] it was 0.608; in [10], 1.1. The composite Z-score in experiment [2] is 0.0385 (inactive).
Take `C=C(COC)/C(=C/C[C@H](OC(=O)c1ccncc1)c1cccc(OCCO)c1)c1cnc2ccccc2c1`: the composite z-score in [1] was 0.671; in experiment [3], 0.279; in [4], -0.0681; in experiment [5] it was 0.855; in [6], 1.21; in [7], 0.444. Also, the values for the composite z-score in experiment [8], in experiment [9] and in experiment [10] were 1.3, 1.23 and 1.09, respectively. The composite Z-score in [2] is 1.56 (inactive).
As to `COc1cccc(OC)c1C(=O)O[C@H]1[C@@H]2OC(=O)[C@H](Cc3cccc(Br)c3)C/C=C/C[C@@H](Cc3cccc(Br)c3)C(=O)O[C@H]2[C@@H](OC)O[C@@H]1CO`, the composite z-score in [1] is 0.33; in experiment [3], -0.122; in experiment [4], -0.105; in experiment [5], 0.628; in experiment [6], 1.2; in [7], 0.56. Further, the composite z-score in [8] was 1.06; in experiment [9], 0.351; in experiment [10], 0.293. The composite Z-score in experiment [2] is 0.878 (inactive).
